{"source": "PubChem BioAssay (EPA / NIEHS)", "note": "Active and inactive are the calls of the source. The calls were made as follows: active = hit-call score of the fitted dose curve at least 0.9, where 1 is the maximum; inactive = score below 0.9.", "data": [{"read-out": "urokinase plasminogen activator (uPA), PLAU (gene 5328)", "assay": "BSK_KF3CT_uPA: BioMAP Diversity Plus: KF3CT Assay for urokinase plasminogen activator (uPA) Biomarker Activity (AID 2283075)", "settings": "primary human keratinocytes with fibroblasts; actives raise or lower the signal", "protocol": "BSK_KF3CT is a cell-based, multiplexed-readout assay that uses keratinocytes and foreskin fibroblasts, a human skin primary cell co-culture, with measurements taken at 24 hours after chemical dosing in a 96-well plate.BSK_KF3CTA is an assay component measured in the BSK_KF3CT assay. It measures uPA antibody related to regulation of gene expression using ELISA technology.Data from the assay component BSK_KF3CTA was analyzed into 1 assay endpoint. This assay endpoint, BSK_KF3CTA, was analyzed with bidirectional fitting relative to DMSO as the negative control and baseline of activity. Using a type of binding reporter, gain or loss-of-signal activity can be used to understand changes in the signaling as they relate to the gene PLAU. Furthermore, this assay endpoint can be referred to as a primary readout, because this assay has produced multiple assay endpoints where this one serves a signaling function. To generalize the intended target to other relatable targets, this assay endpoint is annotated to the protease intended target family, where the subfamily is serine protease.\nThe levels of cell surface (or secreted, indicated by the prefix \"s\") biomarker endpoints were measured by ELISA. Overt cytotoxicity to cells in confluent adherent cultures (all systems other than the BT system) was assessed by measuring total protein levels using sulforhodamine B (SRB) staining in parallel cultures at the time of biomarker measurements, indicated as SRB endpoints. For proliferation assays for adherent cell types, individual cell types are cultured at sub-confluence and relative cell numbers quantified by SRB staining at time points optimized for each system (48 h: 3C and CASM3C systems; 72 h: BT and HDF3CGF systems; 96 h: SAg system). SRB was performed by staining cells with 0.1% SRB after fixation with 10% TCA and reading wells at 560 nm.Viability and proliferation of PBMC (T cells) was quantified by Alamar Blue reduction for the SAg and BT systems. For PBMC viability (referred to as PBMC Cytotoxicity within the assay endpoint names), cells were plated (75,000/well in a 96-well plate) and then chemical samples added for 1 h before addition of activators, SEB and TSST-1 (20 ng/mL final concentration each). Cells were incubated for 90 h. Then, Alamar Blue (20 uL/well) (Invitrogen, Cat DAL1100) was added for 6 h, and the plates were read with a fluorescence microplate reader at 546/580 nm (excitation/emission). For PBMC proliferation, cells were plated and activated as above but incubated for only 16 h prior to addition of Alamar Blue. Plates were read after 6 h.", "values": [{"smiles": "O=c1[nH]sc2ccccc12", "AC50": "33 µM (active)"}, {"smiles": "CC(C)(C)c1cc(/C=C2\\SC(N)=NC2=O)cc(C(C)(C)C)c1O", "AC50": "12.5 µM (active)"}, {"smiles": "Oc1ccc2ccccc2c1", "outcome": "inactive"}, {"smiles": "c1ccc(C[n+]2cccc3ccccc32)cc1", "outcome": "inactive"}, {"smiles": "O=C(O)Cn1c(=O)n(Cc2ccc(Br)cc2F)c(=O)c2ccc(Cl)cc21", "outcome": "inactive"}, {"smiles": "O=C1CCC(C2CCCCC2)CC1", "outcome": "inactive"}, {"smiles": "CN(C[C@@H](CC[N+]12CCC(C3CCCCC3)(CC1)CC2)c1ccc(Cl)c(Cl)c1)C(=O)c1cc(C(F)(F)F)cc(C(F)(F)F)c1", "AC50": "10.5 µM (active)"}, {"smiles": "OC12N=C(c3ccccc3)SC1Cc1cc(Cl)ccc12", "note": "(stereo not given)", "outcome": "inactive"}, {"smiles": "Cc1cc2c(cc1C(F)(F)F)N(C(=O)Nc1ccc(Oc3cccnc3C)nc1)CC2", "AC50": "29.2 µM (active)"}, {"smiles": "CCCC(=O)OCCC(C)C", "outcome": "inactive"}, {"smiles": "CC(O)CC(C)(C)O", "note": "(stereo not given)", "outcome": "inactive"}, {"smiles": "O=c1ccc2ccccc2o1", "outcome": "inactive"}, {"smiles": "Clc1cc(Cl)c2c(c1)N=C1CCCCCN1C2", "outcome": "inactive"}, {"smiles": "CCN(Cc1cccnc1)C(=O)c1cccc(Cl)c1[C@]1(C)C(=O)N(Cc2ccc(OC)cc2OC)c2ccc(Cl)cc21", "outcome": "inactive"}, {"smiles": "NC(=O)c1nc(-c2cccc(-c3cc(F)ccc3OCC(F)(F)C(F)(F)F)c2)n[nH]1", "AC50": "43.1 µM (active)"}, {"smiles": "CCCCCCCCCCCO", "outcome": "inactive"}, {"smiles": "O=C=NCCCCCCN=C=O", "outcome": "inactive"}, {"smiles": "Cc1cn([C@H]2C[C@H](N=[N+]=[N-])[C@@H](CO)O2)c(=O)[nH]c1=O", "outcome": "inactive"}, {"smiles": "CO[C@H]1/C=C/O[C@@]2(C)Oc3c(C)c(O)c4c(O)c(c(/C=N/N5CCN(C)CC5)c(O)c4c3C2=O)NC(=O)/C(C)=C\\C=C\\[C@H](C)[C@H](O)[C@@H](C)[C@@H](O)[C@@H](C)[C@H](OC(C)=O)[C@@H]1C", "outcome": "inactive"}, {"smiles": "Clc1ccccc1C(c1ccccc1)(c1ccccc1)n1ccnc1", "AC50": "9.72 µM (active)"}, {"smiles": "O=C(O)c1ccccc1C(=O)OCc1ccccc1", "outcome": "inactive"}, {"smiles": "CCCCCCCCCCCCO", "AC50": "30.4 µM (active)"}, {"smiles": "COCC(C)OCC(C)OCC(C)O", "note": "(stereo not given)", "outcome": "inactive"}, {"smiles": "O=C1O[C@H]([C@@H](O)CO)C(O)=C1O", "outcome": "inactive"}, {"smiles": "CC(C)(c1cc(Br)c(O)c(Br)c1)c1cc(Br)c(O)c(Br)c1", "AC50": "3.65 µM (active)"}, {"smiles": "CCCCCc1ccc(N)cc1", "outcome": "inactive"}, {"smiles": "CC(C)(O)c1ccc(CNC(=O)c2cccnc2Oc2ccc3nonc3c2)cc1", "outcome": "inactive"}, {"smiles": "CCN(CC)C(=O)c1cc(S(=O)(=O)Cc2ccccc2)c(N2CCC(c3ccccc3)CC2)cc1N(CC)CCN(C)C", "outcome": "inactive"}, {"smiles": "Oc1ccccc1", "outcome": "inactive"}, {"smiles": "CCCCCCCCN(C)CCCCCCCC", "outcome": "inactive"}, {"smiles": "COc1cc(C(=O)NC2CCN(C)CC2)ccc1Nc1ncc2c(n1)N(C1CCCC1)CC(F)(F)C(=O)N2C", "AC50": "27.1 µM (active)"}, {"smiles": "Cc1c2ccccc2c(C)c2c1ccc1ccccc12", "outcome": "inactive"}, {"smiles": "CCCCOC(=O)c1ccc(O)cc1", "outcome": "inactive"}, {"smiles": "Cc1oc2c(NC(=O)c3c(Cl)cccc3Cl)cccc2c1C(C)(C)O", "outcome": "inactive"}, {"smiles": "COc1ccc2cc(S(=O)(=O)N[C@H](CC(=O)N[C@H](Cc3ccc(CN4[C@H](C)CCC[C@@H]4C)cc3)C(=O)N(C)C(C)C)c3ccc4c(c3)OCO4)ccc2c1", "outcome": "inactive"}, {"smiles": "CCCOC(=O)c1cc(O)c(O)c(O)c1", "AC50": "3.97 µM (active)"}, {"smiles": "Cc1occc1C(=O)Nc1ccc(C(=O)N2CCC(F)(F)/C(=C\\C(=O)N3CCC(N4CCCCC4)CC3)c3ccccc32)cc1", "outcome": "inactive"}, {"smiles": "CCCCCCCCOC(=O)c1cc(O)c(O)c(O)c1", "AC50": "18.2 µM (active)"}, {"smiles": "Cc1cc(F)ccc1-c1cc(N2CC[C@@H](O)[C@H]2CO)ncc1N(C)C(=O)C(C)(C)c1cc(C(F)(F)F)cc(C(F)(F)F)c1", "AC50": "12.7 µM (active)"}, {"smiles": "CCOC(=O)O[C@H](C)OC(=O)c1ccc2c(c1)cc(C(=O)NC1CCN(C(C)C)CC1)n2Cc1cc(-c2ccc(Cl)s2)on1", "AC50": "8.14 µM (active)"}]}]}
